# From PubChem BioAssay
# Only some compounds are listed: those with a hit (about 10% of all), similar ones and a draw of the others.
# NPR1 antag: blocks ANP-stimulated signaling of human Npr1 receptor; HEK293 hNpr1 GloSensor cGMP, ANP-stimulated luminescence; Potency, µM (top dose mostly 46.3 µM), without a hit: top-dose activity change, negative = inhibition, actives largely listed as inhibitors; hit rate 1.6% among 76,000; AID 1347048; calls by dose curve; also: % is scaled to controls: 0 for no effect and ±100 for the full control effect; nearly all actives have a fitted effect of over 60% in size
# Target sequence (P16066 whole entry, looked up): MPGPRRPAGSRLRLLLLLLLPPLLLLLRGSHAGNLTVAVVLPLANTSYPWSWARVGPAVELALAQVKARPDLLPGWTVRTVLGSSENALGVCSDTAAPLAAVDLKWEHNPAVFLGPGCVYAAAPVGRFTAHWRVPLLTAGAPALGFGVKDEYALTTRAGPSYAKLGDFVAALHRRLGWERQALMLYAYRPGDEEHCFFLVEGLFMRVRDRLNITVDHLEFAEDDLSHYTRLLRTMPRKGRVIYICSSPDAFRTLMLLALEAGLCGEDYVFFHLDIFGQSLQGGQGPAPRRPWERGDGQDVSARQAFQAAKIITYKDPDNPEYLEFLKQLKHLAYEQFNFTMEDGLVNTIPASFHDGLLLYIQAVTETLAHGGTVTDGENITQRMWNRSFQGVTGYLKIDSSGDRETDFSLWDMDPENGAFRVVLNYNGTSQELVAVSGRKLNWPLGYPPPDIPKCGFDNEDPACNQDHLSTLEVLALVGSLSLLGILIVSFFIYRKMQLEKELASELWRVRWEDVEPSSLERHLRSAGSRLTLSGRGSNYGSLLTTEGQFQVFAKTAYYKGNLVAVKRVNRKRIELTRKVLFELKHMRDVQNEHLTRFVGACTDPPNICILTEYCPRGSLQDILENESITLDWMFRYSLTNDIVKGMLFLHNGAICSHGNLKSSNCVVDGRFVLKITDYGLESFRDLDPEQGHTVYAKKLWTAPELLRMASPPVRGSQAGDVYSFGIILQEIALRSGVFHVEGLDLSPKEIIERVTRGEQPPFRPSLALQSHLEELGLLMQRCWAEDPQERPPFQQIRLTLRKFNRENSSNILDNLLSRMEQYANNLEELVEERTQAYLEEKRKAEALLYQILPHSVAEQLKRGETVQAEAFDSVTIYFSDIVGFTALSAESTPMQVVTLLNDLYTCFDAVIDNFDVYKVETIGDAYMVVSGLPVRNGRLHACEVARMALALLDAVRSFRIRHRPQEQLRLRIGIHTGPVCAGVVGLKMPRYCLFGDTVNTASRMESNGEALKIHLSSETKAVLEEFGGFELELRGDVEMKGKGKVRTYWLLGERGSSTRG
#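 Compound pre-incubated 30 min at room temperature on GloSensor-loaded HEK293 cells stably carrying hNpr1 and the pGS-40F cGMP biosensor. Stimulation uses hNppA at 0.1 nM final; luminescence is taken at baseline and 20 min post-agonist.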
# 3T3 cytotox: cytotoxic compounds in NIH 3T3 cells | Potency, µM (doses to about 96.7 µM), for the others: top-dose activity change, negative = cytotoxicity, usual class: inhibitors | AID 1345082 | NIH 3T3 viability, CellTiter-Glo ATP luminescence, 48-72 h | hit rate 4.3% among 94,000; also: % is scaled to controls: 0 for no effect and ±100 for the full control effect; nearly all actives have a fitted effect of over 55% in size
#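 Cytotoxicity was measured by CellTiter-Glo ATP luminescence after 48 or 72 h compound exposure at 37 °C. Mouse NIH 3T3 fibroblasts were seeded at 400 cells/well and dosed by 23 nL pin transfer.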
# FLuc inh-1: inhibitors of firefly (Photinus pyralis) luciferase. hit rate 2.5% among 76,000. P08659. Potency, µM (series often up to 115 µM), hits mostly inhibitors. purified P. pyralis luciferase, luminescence, biochemical; also: % is scaled to controls: 0 for no effect and ±100 for the full control effect; nearly all actives have a fitted effect of over 65% in size
#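 Cell-free enzyme assay, 10nM P. pyralis luciferase, luciferin and ATP each at 10uM. Inhibition profiled over a 6-point titration, read as luminescence.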
# GPT2 inh: blocks human glutamate pyruvate transaminase 2 | AID 1671188 | Recombinant GPT2, coupled pyruvate oxidase/HRP Amplex Red fluorescence | Potency, µM (highest dose often 57.7 µM), for the others: top-dose activity change, negative = inhibition, most hits filed as inhibitors | hit rate 0.25% among 100,000; also: % is scaled to controls: 0 for no effect and ±100 for the full control effect; nearly all actives have a fitted effect of over 60% in size
#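 Fluorescence of coupled pyruvate oxidase/HRP/Amplex Red system (50uM Amplex, 30 min, dark) reports pyruvate formed by GPT2. Enzyme reaction: 10ng/uL GPT2, 2mM L-alanine, 250uM a-KG, 30 min room temperature, pH 7.5; 50uM AOA control.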
# HEK cytotox: HEK 293 cell cytotoxicity; Potency, µM (series often up to 115 µM), inactives show top-dose activity change, negative = cytotoxicity, actives largely listed as inhibitors; hit rate 6.6% among 94,000; HEK 293 viability, ATP luminescence (CellTiter-Glo), 48-72 h; also: % is scaled to controls: 0 for no effect and ±100 for the full control effect; nearly all actives have a fitted effect of over 60% in size
#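 Cells seeded first (HEK 293, 250 cells/well), then compound added by pintool. Incubation ran 48 or 72 hr at 37 degree Celsius. CellTiter-Glo was added and luminescence imaged after 10 min at room temperature.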
# FLuc SDR no ATP: binders stabilizing firefly luciferase, without ATP; hit rate 7.8% among 1,300; shares compounds with FLuc inh-1; Potency, µM (titrated, usually from 32.7 µM), inactives show at the highest dose activation (signal gain), actives largely listed as activators; Purified FLuc-C-HiBiT, Nano-Glo HiBiT luminescence, no ATP; also: nearly all actives have a fitted effect of over 55% in size
# FLuc SDR ATP: stabilizes firefly luciferase with ATP present; hit rate 8.7% among 1,300; Potency, µM (titrated, usually from 32.7 µM), without a hit: top-dose activation (gain of signal), most hits filed as activators; shares compounds with FLuc inh-1; purified FLuc-C-HiBiT + ATP, HiBiT complementation luminescence;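 also: signal reports ligand binding via conformational change of the enzyme rather than luciferase catalysis; % of control where 0% means no effect; nearly all actives have a fitted effect of over 55% in size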
# FLuc inh-2: blocks firefly luciferase enzymatic activity. shares compounds with FLuc inh-1. purified FLuc-C-HiBiT enzyme, luciferin luminescence. Potency, µM (highest dose often 32.7 µM), inactives show at the top dose activity change, negative = inhibition, most hits filed as inhibitors. hit rate 42% among 1,300; also: % is scaled to controls: 0 for no effect and ±100 for the full control effect; nearly all actives have a fitted effect of over 70% in size
# * hit, by the source's call; i = inactive; ? = inconclusive; / = no result shown; [ ] = dose if it differs, or a comment. Unless noted, calls follow the shape of the dose curve; as a rule, active = well fitted curve in the direction sought with a large enough effect; inconclusive = small, poorly fitted or top-dose-only effect, or another doubt; inactive = no such curve, though single readings can be large; an effect the other way counts as inactive or inconclusive. Potency is read from the fitted curve at half-maximal effect.
SMILES,NPR1 antag,3T3 cytotox,FLuc inh-1,GPT2 inh,HEK cytotox,FLuc SDR no ATP,FLuc SDR ATP,FLuc inh-2
CN(C)C(=O)c1cc(-c2ccc(Cl)cc2)cn1C,0%,-25%,?,-5%,?,/,/,/
Cn1nc(-c2ccc3c(c2)OCCO3)nc1N1CCCCC1,?,?,4µM*,i,-4%,?,?,9.9µM*
Cc1ccc(-c2nnc(C3CN(C(=O)c4sc(C)nc4C)CC34CCOCC4)o2)cc1 (stereo not given),-8%,-23%,i,?,-20%,12%,9%,0%
COc1ccc(NC(=O)C2CCN(C(=O)c3ncn4c3COC(c3ccccc3)C4)CC2)cc1Cl (stereo not given),?,1%,1.3µM*,1%,1%,15%,0.62µM*,0.88µM*
C=CCNC(=O)[C@@H]1Cc2c[nH]c3cccc(c23)[C@H](CC(C)C)N1,4%[70.6 µM],?,i,?,?,/,/,/
COc1cccc(-c2cc3c(=O)n(CCNC(=O)C4CCCCC4)ccn3n2)c1,?,-24%,?,i,?,/,/,/
CN1CC(=O)N(C2CCCC2)Cc2c1ncnc2N1CCOCC1,0%[70.6 µM],-5%[138 µM],i,0%[88.5 µM],3%[172 µM],12%[49.3 µM],8%[49.3 µM],2%[49.3 µM]
Cc1ccc(C2Cn3nnc(C(=O)N4CCC(C(=O)Nc5ccc(F)cc5)CC4)c3CO2)cc1 (stereo not given),-13%,-8%,11µM*,-2%,-19%,14%,?,?
COc1ccc(CN2Cc3[nH]cnc3C[C@H]2c2nc(-c3ccncc3)no2)cc1,-26%[70.6 µM],?,i,-5%[88.5 µM],?,/,/,/
O=C(NCCc1ccccc1Cl)c1ccc2c(c1)nc1n2CCOC1,/,/,/,/,/,?,?,7µM*
CC(C)(CC(=O)N1CCCC1)NCC(=O)N1C[C@@H](F)C[C@H]1C#N,/,/,/,-24%,/,/,/,/
O=C(C1CC1)N1CCN2C(=O)N(Cc3ccc(F)cc3)C[C@H]2C1,-2%[70.6 µM],i,i,-1%[88.5 µM],3%[172 µM],/,/,/
COc1ccc(-c2nc(C)c(CCNC(=O)c3c(F)cccc3F)s2)cc1,/,/,/,/,/,17%,15%,-20%
COc1ccc(OCC(=O)Nc2cc(-c3nc4ccccc4s3)ccc2C)cc1,/,/,/,/,/,4%,4%,?
COc1cccc(-c2ccc(C(=O)N3CCC(NC(=O)c4ccc(F)cc4)CC3)cc2)c1,/,?,/,2%,?,/,/,/
Cc1cc(C)cc(OCC(=O)Nc2ccc(-c3nc4ccccc4s3)cc2)c1,/,/,/,/,/,14%,10%,-1%
CN(C)CCNC(=O)c1cccc2c1CCN2C(=O)Nc1ccccc1,?,-4%,3.5µM*,i,?,17%,1.1µM*,0.7µM*
Fc1ccccc1-c1nc(-c2ccccc2)no1,/,/,/,/,/,?,?,1.6µM*
Cc1nn(-c2ccc(C(C)C)cc2)c(C)c1[C@@H]1C=C[C@@H](NC(=O)COCC(=O)O)C1,1%[70.6 µM],?,35µM*,i,-19%[172 µM],17%[49.3 µM],13%[49.3 µM],?
O=C(NCc1cccc(F)c1)C1CCCN1C(=O)c1cccc(-c2cccnc2)c1 (stereo not given),/,-26%,/,/,?,/,/,/
O=C1NCc2ccccc2CC12CCCN(Cc1cc(F)ccc1O)C2 (stereo not given),/,-27%,/,i,?,/,/,/
CCc1cc(=O)n(CC(=O)Nc2ccccc2OC)c(-c2ccccc2)n1,-9%,?,i,i,?,/,/,/
CCn1cc(-c2ccc(F)cc2)cc1C(=O)O,-13%,-20%,i,-5%,-14%,16%,11%,-8%
O=C(Nc1ccc(Cl)cc1)C1=NO[C@@H]2CN(c3ccccc3)C[C@H]12,-10%[70.6 µM],?,i,-20%[88.5 µM],?,/,/,/
CCNC(=O)N[C@@H]1C=C[C@@H](c2c(C)nn(-c3ccc(F)cc3)c2C)C1,20µM*,?,6.3µM*,i,89µM*,26%[49.3 µM],?,?
SMILES,NPR1 antag,3T3 cytotox,FLuc inh-1,GPT2 inh,HEK cytotox,FLuc SDR no ATP,FLuc SDR ATP,FLuc inh-2
O=C(c1ccccc1Cl)N1CCCN(CCn2nc3n(c2=O)CCCC3)CC1,/,-16%,/,/,i,/,/,/
CCCCc1cc(C[C@H]2CNCC[C@H]2CC(=O)NCc2ccc(F)cc2)no1,?,?,i,i,?,/,/,/
CCC1(N2CCN(C(=O)c3ccncc3)CC2)CCN(CCC(C)C)C1 (stereo not given),-10%,-19%,i,i,-6%,/,/,/
O=C(NCc1ccoc1)c1ccc2nc(-c3ccc(F)cc3)cn2c1,-6%,?,5.6µM*,2%,?,20%,15%,?
O=C(Nc1ccccc1C(=O)O)c1cccc(S(=O)(=O)N2CCCC2)c1,/,/,/,/,/,17%,13%,?
Cc1nn(-c2ccc(C(F)(F)F)cc2)c(C)c1[C@@H]1C=C[C@@H](NC(=O)CSCC(=O)O)C1,-2%,-14%,i,1%,?,/,/,/
O=C(Cc1ccccc1F)N1CCC(OCCOc2ccc(F)cc2)CC1,/,-42%,/,-4%,?,/,/,/
COCC1CN(C2CCC2)CC12CCN(C(=O)c1ccc(OC)cc1OC)CC2 (stereo not given),/,-25%,/,i,?,/,/,/
CCOc1ccc(C(=O)Nc2ccc(-c3nc4ccccc4s3)cc2)cc1[N+](=O)[O-],/,/,/,/,/,13%,9%,0%
O=c1c2nc(-c3ccc4c(c3)OCO4)ccc2ncn1Cc1ccccn1,-1%[70.6 µM],?,?,-18%[88.5 µM],-20%[172 µM],/,/,/
Clc1cccc(-n2ncc3c(N4CCC(Cc5ccccc5)CC4)ncnc32)c1,/,/,/,/,/,10%,7%,-4%
O=C(COc1ccc(F)cc1)NCC1Cn2cccc2CN1Cc1ccccc1 (stereo not given),-1%,?,i,4%,?,/,/,/
N#Cc1cccc(-c2c(C(=O)NCc3ccccn3)nc3sccn23)c1,/,-30%,/,-6%,?,/,/,/
Cc1ccc(-c2cc3c(=O)n(CCNC(=O)c4ccoc4)ccn3n2)cc1C,-12%,?,7.1µM*,1%,?,25%,17%,?
CCC(=O)NCCC1CCN(C(=O)Nc2ccc(C)c(F)c2)CC1,-3%,-3%,11µM*,-11%,9%,?,?,?
O=C(NCc1ccc2c(c1)OCO2)C1CCN(c2cc(C(F)(F)F)ncn2)CC1,?,?,10µM*,i,?,16%,17%,?
